Here are results for 18 molecules from PubChem BioAssay AID1117288 (Broad Institute, 2014).

Potency and affinity values are given separately. Records with an inconclusive call do not appear. Unmarked numbers belong to inactive results. Calls of active or inactive are those of the source.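 How the source made its calls: active means compound whose fitted half-inhibition dose sits at or below twice its top tested dose in every test run; inconclusive means test runs disagree, or every run is unclear; inactive means inactive in every test run.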

The target in this assay is Leucyl-cystinyl aminopeptidase (Mus musculus) (UniProt Q8C129). The assay can be described thus: mouse IRAP aminopeptidase activity inhibition – biochemical, dry powder samples, set 3, selectivity assay for ERAP1 modulator project, dose response (AID 1117288). Conditions: purified IRAP enzyme, Leu-AMC fluorescence, 1 h; series mostly up to 50 µM; activity change, negative = inhibition: at the top concentration.
Leucyl-cystinyl aminopeptidase (Mus musculus), sequence (Q8C129 whole entry, looked up): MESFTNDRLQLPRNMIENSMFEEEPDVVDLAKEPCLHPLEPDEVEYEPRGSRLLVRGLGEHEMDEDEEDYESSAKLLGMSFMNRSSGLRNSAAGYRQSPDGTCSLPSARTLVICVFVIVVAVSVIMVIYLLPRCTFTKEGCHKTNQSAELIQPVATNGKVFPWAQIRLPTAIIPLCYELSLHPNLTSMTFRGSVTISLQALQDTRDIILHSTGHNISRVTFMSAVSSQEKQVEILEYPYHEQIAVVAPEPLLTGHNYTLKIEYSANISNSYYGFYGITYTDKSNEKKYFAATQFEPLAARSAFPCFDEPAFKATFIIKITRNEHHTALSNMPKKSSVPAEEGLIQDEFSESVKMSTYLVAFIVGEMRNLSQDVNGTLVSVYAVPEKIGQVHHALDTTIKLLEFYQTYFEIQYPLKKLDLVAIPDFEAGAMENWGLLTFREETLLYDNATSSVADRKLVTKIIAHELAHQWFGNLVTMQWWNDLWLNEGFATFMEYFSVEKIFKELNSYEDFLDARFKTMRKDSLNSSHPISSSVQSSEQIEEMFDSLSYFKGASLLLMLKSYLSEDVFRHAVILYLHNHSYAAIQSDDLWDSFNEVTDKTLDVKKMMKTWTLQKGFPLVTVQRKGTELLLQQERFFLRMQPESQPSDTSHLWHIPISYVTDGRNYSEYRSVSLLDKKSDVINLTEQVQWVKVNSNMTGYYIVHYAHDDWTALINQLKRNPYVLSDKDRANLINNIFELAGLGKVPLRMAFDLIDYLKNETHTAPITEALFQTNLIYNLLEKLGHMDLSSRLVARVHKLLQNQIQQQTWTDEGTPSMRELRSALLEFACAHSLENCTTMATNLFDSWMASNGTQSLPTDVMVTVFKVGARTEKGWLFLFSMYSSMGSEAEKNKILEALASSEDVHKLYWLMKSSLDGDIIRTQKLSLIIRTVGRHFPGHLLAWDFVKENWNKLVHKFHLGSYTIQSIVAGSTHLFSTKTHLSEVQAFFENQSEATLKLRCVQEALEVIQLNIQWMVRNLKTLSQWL
For the molecule `COc1ccc(C(=O)O)cc1S(=O)(=O)N(C)c1cc(C(F)(F)F)ccc1N1CCCCC1`, the “activity change, negative = inhibition” value is 5.09%. The same measure, in the same setting: then `COc1ccc(C(=O)O)cc1S(=O)(=O)Nc1cc(C)ccc1N1CCCCC1`, with -13.8%; and `O=C(O)c1ccc(Br)c(S(=O)(=O)Nc2cc(C(F)(F)F)ccc2N2CCCCC2)c1`, with -5.39%.

Regarding `COC(=O)c1ccc(OC)c(S(=O)(=O)Nc2cc(C(F)(F)F)ccc2N2CCCCC2)c1`, the “activity change, negative = inhibition” value was 16.9%. The same measure, in the same setting: the figure for `COc1ccc(C(=O)O)cc1S(=O)(=O)Nc1ccc(N2CCCCC2)cc1C(F)(F)F` is 9.65%; for `Cc1ccc(C(=O)O)cc1S(=O)(=O)Nc1cc(C(F)(F)F)ccc1N1CCCCC1` it is -2.16%. Take `COc1ccc(C(=O)O)cc1S(=O)(=O)Nc1cc(F)ccc1N1CCCCC1`: the “activity change, negative = inhibition” value was 13.7%. Consider `COc1ccc(C(=O)O)cc1S(=O)(=O)N1CCN(c2ccc(C(F)(F)F)cc2N)CC1`, for which the “activity change, negative = inhibition” value was 14.3%.

As for `COc1ccc(C(=O)O)cc1S(=O)(=O)Nc1cc(C(F)(F)F)ccc1N(C)C`, the “activity change, negative = inhibition” value is 3.47%. Still for that read-out and setting: then `COc1ccc(C(=O)O)cc1S(=O)(=O)Nc1cccc(N2CCCCC2)c1C(F)(F)F`, with 13.9%; and `COc1ccc(C(=O)O)cc1S(=O)(=O)Nc1cc(C(F)(F)F)ccc1N1CCN(C)CC1`, with 26.8%. For the molecule `COc1ccc(C(=O)O)cc1S(=O)(=O)Nc1cc(C(F)(F)F)ccc1N1CCCCC1`, the molecule was classed as inactive.

Take `Cc1ccc(S(=O)(=O)Nc2cc(C(F)(F)F)ccc2N2CCCCC2)cc1C(=O)O`: the “activity change, negative = inhibition” value is 0.616%.

On to `O=C(O)c1cc(F)cc(S(=O)(=O)Nc2cc(C(F)(F)F)ccc2N2CCCCC2)c1`, for which the “activity change, negative = inhibition” value was -0.991%. For the molecule `O=C(O)c1ccc(Cl)c(S(=O)(=O)Nc2cc(C(F)(F)F)ccc2N2CCCCC2)c1`, the “activity change, negative = inhibition” value was 17.3%. On the same count and under the same terms, the figure for `COc1ccc(C(=O)O)cc1S(=O)(=O)Nc1ccccc1N1CCCCC1` is 3.15%; for `O=C(O)c1cccc(S(=O)(=O)Nc2cc(C(F)(F)F)ccc2N2CCCCC2)c1` it is 22.7%. Same read-out and setting: the figure for `COc1ccc(C(=O)O)cc1S(=O)(=O)Nc1cc(C(F)(F)F)ccc1N1CCOCC1` is 28.6%.
